FECH block = inhibitors of human ferrochelatase, primary screen, biochemical, purified FECH, Ni-mesoporphyrin absorbance; 20,000 compounds, 3.3% hits; calls only at 10 µM (by protocol); Ni-mesoporphyrin absorbance 550 nm;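 active = enzyme reaction rate more than 3 SD below the solvent-only control wells on the same plate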;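 also: lower slope than DMSO wells means FECH inhibition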
Target sequence (P22830 whole entry, looked up): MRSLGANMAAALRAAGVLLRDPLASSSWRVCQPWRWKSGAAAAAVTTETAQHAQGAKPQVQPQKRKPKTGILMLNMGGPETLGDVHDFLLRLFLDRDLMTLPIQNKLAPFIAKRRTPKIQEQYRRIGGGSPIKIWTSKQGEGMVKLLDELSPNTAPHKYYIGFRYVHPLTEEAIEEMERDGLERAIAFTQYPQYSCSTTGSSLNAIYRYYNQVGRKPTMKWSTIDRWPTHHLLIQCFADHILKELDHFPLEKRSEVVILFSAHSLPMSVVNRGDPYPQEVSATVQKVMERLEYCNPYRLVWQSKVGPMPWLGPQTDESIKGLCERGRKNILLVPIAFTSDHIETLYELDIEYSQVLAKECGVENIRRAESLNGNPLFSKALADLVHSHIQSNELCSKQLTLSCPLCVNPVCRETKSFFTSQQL
Calls only; n = inactive; + = active, no number. The sample as a whole holds a higher share of hits than the screen did.

SMILES	FECH block
COc1ccc(S(=O)(=O)NCc2nc3cccnc3n2Cc2ccccc2)cc1	n
Cc1cnccc1CN(C)Cc1cn[nH]c1C(=O)O	n
CCc1ccc2c(c1)-c1ccccc1S(=O)(=O)N2CC(=O)Nc1ccccc1C(=O)N1CCCC1	n
CN(CC(=O)N1CCC(c2ccccc2C(=O)O)C1)Cc1ccncc1 (centres undefined)	n
O=C(NC1CC1)c1nc[nH]c1C(=O)NCC1CCCCC1	n
COCCCNC(=O)C1CCN(c2ccc(-c3cccc(C)c3)nn2)CC1	n
CCCCN1C(=O)C2(CCN(C(=O)CC(C)CC)CC2)Nc2ccccc21 (centres undefined)	n
CCC(C)N(Cc1ccsc1)Cc1ncc[nH]1 (centres undefined)	n
Cc1ccccc1S(=O)(=O)N1CCN(c2cc(-c3ccc(F)cc3)ncn2)CC1	n
Cc1ccc(S(=O)(=O)NCc2nc3cccnc3n2CC(C)C)cc1C	+
COc1ccccc1CNC(=O)c1[nH]cnc1C(=O)NC1CCCCC1	+
CC(=O)Nc1ccc2nc(CN3CCN4CCNC(=O)C4C3)ccc2c1 (centres undefined)	n
Cc1ccc(C2=CC(c3ccc(C)cc3)n3nc(NC(=O)c4cccc(Cl)c4)nc3N2)cc1 (centres undefined)	+
Cc1ccc(C2=CC(c3ccc(Cl)cc3)n3nc(NC(=O)c4cccc(Cl)c4)nc3N2)cc1 (centres undefined)	n
O=C(Nc1nc2n(n1)C(c1ccc(Cl)cc1)C=C(c1ccccc1)N2)c1ccc(F)cc1 (centres undefined)	n
COc1ccccc1CNC(=O)c1nc[nH]c1C(=O)NCc1cccnc1	+
CCC(=O)Nc1ccccc1-c1nnc(SCC(=O)Nc2ccc(Cl)c(Cl)c2)[nH]c1=O	n
Cc1cc(N(C)Cc2ncccc2C)nc(-c2ccccc2)n1	n
COCc1ccc(C(=O)Nc2ccccc2C(=O)N(C)c2ccccc2)o1	n
CC(=O)N1CCCn2nc(C(=O)N3CCCC3c3ccccc3C)cc2C1 (centres undefined)	n
COc1ccc(NCc2nc3nc4c(c(=O)n3[nH]2)CCC4)c(OC)c1	n
O=C(C1CCCN(c2ncnc3c2nc2n3CCCCC2)C1)N1CC=C(c2ccccc2)CC1 (centres undefined)	n
COc1ccc(C(=O)Nc2ccc(Nc3nc(C)cc(Nc4ccccc4)n3)cc2)cc1	n
CCCC(=O)N(Cc1nc2nc(C)cc(C)n2n1)c1ccc(Cl)cc1	n
Cc1oc(-c2cccc(F)c2F)nc1CN1[C@@H]2CC[C@H]1CC(O)C2 (some centres undefined)	n
SMILES	FECH block
CN1CCN(C(=O)c2ccnc(-c3cccc4cnccc34)c2)CC1	n
Cc1ccc(CNC(=O)c2nc[nH]c2C(=O)NCc2ccccc2)o1	n
CS(=O)(=O)N1CCN(c2cc(-c3ccc(F)cc3)ncn2)CC1	+
O=C(NC1CC1)C1CCN(c2ccc(-c3cccs3)nn2)CC1	n
Cc1ccc(C)c(OCCN(C)C(=O)c2cc3ncc(CCO)cn3n2)c1	+
CC(C)n1cnc2nc(CSc3ccccc3NC(=O)c3ccc(F)c(Cl)c3)cc(=O)n21	n
COc1ccc(NC(=O)CN2CCN(Cc3ccc(C)cc3)S2(=O)=O)cc1	n
CCC(C(=O)Nc1ccccc1F)N1CCN(Cc2ccccc2Cl)S1(=O)=O (centres undefined)	n
O=C(CN1CCN(Cc2ccccc2Cl)S1(=O)=O)Nc1ccc(Cl)cc1	n
OCCN1CCN(c2nc(Nc3ccc(Cl)cc3)c3cnn(-c4ccccc4)c3n2)CC1	+
O=C(CN1c2ccc(F)cc2-c2ccccc2S1(=O)=O)NC(c1ccccc1)c1ccccc1	n
CCc1nc(-c2cc(S(N)(=O)=O)ccc2OC)no1	+
CCS(=O)(=O)CCNC(=O)[C@@]12CNC[C@@H]1CN(C)C2	n
CC/C=C(\C)CN1CCC(CNC(=O)c2cccc(O)c2C)C1 (centres undefined)	n
Cc1noc(C)c1C(=O)N1CC[C@@H](c2ccc3ccccc3c2)[C@H](O)C1	n
COc1ccc(-c2ncc3c(=O)n(Cc4ccc(C)cc4)c(=O)n(C)c3n2)cc1	n
Cc1ccccc1C1=CCN(c2ncc(NS(=O)(=O)c3ccc(F)c(F)c3)cc2C(=O)O)CC1	n
CSc1nc(Nc2cc(Cl)cc(Cl)c2)c(C#N)c(-c2ccc(C)cc2)n1	n
Cc1cccc(C(=O)Nc2nc3n(n2)C(c2c(F)cccc2Cl)C=C(c2ccc(Cl)cc2)N3)c1 (centres undefined)	+
O=C(CN1CCCN(Cc2ccccc2Cl)S1(=O)=O)Nc1ccc(F)c(Cl)c1	+
O=C(NC1CCCC1)c1nc[nH]c1C(=O)NC1CC1	n
CCN1C(SCC(=O)Nc2cc(C)ccc2OC)=NS(=O)(=O)c2ccccc21	+
CCOC(=O)c1[nH]c2ccccc2c1CN1CCN(c2ncc(F)cn2)CC1	+
COc1ccc2cc(CN3CCN(c4cccc(C)n4)CC3)c(=O)[nH]c2c1	n
CCn1c(=O)n(Cc2ccccc2Cl)c(=O)c2cnc(-c3ccc(OC)cc3)nc21	n
SMILES	FECH block
CN1CCN(c2nc(Nc3ccc(Cl)cc3)c3cnn(-c4ccccc4)c3n2)CC1	+
COC(=O)c1ccc(OC)c(CN2CCN(Cc3ccc(F)cc3Cl)S2(=O)=O)c1	n
O=C1CCC(=O)N1c1nc2n(n1)C(c1ccc(F)cc1)C=C(c1ccc(Cl)cc1)N2 (centres undefined)	n
Cc1ccc(C2(O)CCN(CC(=O)Nc3cnn(C)c3)CC2)nc1	n
Cc1cc(NC(=O)CSCc2ccccc2)n(-c2ncnc3c2cnn3-c2cccc(Cl)c2)n1	n
COc1ccc(CCNC(=O)CN2CCN(Cc3ccc(F)cc3Cl)S2(=O)=O)cc1OC	+
COc1ccc(NC(=O)N2CCC3(CCCN(C)C3=O)C2)cc1OC (centres undefined)	n
CN(Cc1ccncc1)Cc1nc(-c2cccnc2)no1	n
COc1ccc2nc(CCN(C)C(=O)c3cnn4cc(C)cnc34)[nH]c2c1	n
Cc1[nH]nc(CCC(=O)NCC2CCCN(C3CCCC3)C2)c1C (centres undefined)	n
Cc1sc2ncnc(N(C)Cc3nc(C4CC4)no3)c2c1C	n
CCn1c(=O)n(Cc2cccc(OC)c2)c(=O)c2cnc(-c3ccc(Cl)cc3)nc21	n
Cc1ccc(NCc2cc(=O)n3[nH]c(NCc4ccccc4)nc3n2)cc1C	n
COc1ccc(-c2cc(N3CCN(C(=O)Nc4ccccc4Cl)CC3)ncn2)cc1	n
CCc1nc2nc(C)[nH]n2c(=O)c1NC(=O)Nc1ccc(F)c(Cl)c1	n
Cc1cc(C)n(CCCC(=O)N2CCNCC2C(=O)NC2CC2)n1 (centres undefined)	n
CCc1c(C)nc2ncnn2c1Sc1ccc(NC(=O)Nc2cc(C)ccc2OC)cc1	n
O=C(Cc1ccc(F)cc1)Nc1ccc(Cl)c(N2CCCS2(=O)=O)c1	n
COc1ccccc1-n1cc(C(=O)NCCc2cnc[nH]2)cn1	n
CC(=O)c1cccc(NC(=O)CN2CCCN(Cc3ccccc3Cl)S2(=O)=O)c1	n
CCN1C(SCc2ccc(N3CCCC3=O)cc2)=NS(=O)(=O)c2ccccc21	+
CN(Cc1nc(-c2cccnc2)no1)Cc1ccc(C2CCCO2)s1 (centres undefined)	n
COc1ccc2ccccc2c1CCNC1CCN(C(=O)C(C)C)CC1	n
COC(=O)c1c(NC(=O)C2CC2)sc2c1CCN(Cc1ccccc1)C2	n
Cc1cc(=O)n2[nH]c(NCc3ccc(C(=O)Nc4ccc(Br)cc4)cc3)nc2n1	n
c1ccc(Cc2n[nH]c(Cn3nc4ccccc4n3)n2)cc1	n
CCc1c(C)nc2ncnn2c1Sc1ccc(NC(=O)Cc2ccc(OC)cc2)cc1	n
O=C(NC1CCCCC1)c1nc[nH]c1C(=O)NCc1ccccn1	+
Cc1ccccc1-c1nc2nc(CNc3ccc(F)cc3)cc(=O)n2[nH]1	+
Clc1ccc(Nc2nc(N3CCN(c4ccccc4)CC3)nc3c2cnn3-c2ccccc2)cc1	n

Bioassay records from PubChem BioAssay.
